From PubChem BioAssay
NOD2-RIPK2 inh – NOD2-RIPK2 binding disruptors in cells, primary screen, fluorescence, CHO cells, BLA complementation | inhibition, % at 4.98 µM | 0.38% of 360,000 active | Receptor-interacting serine/threonine-protein kinase 2 (Homo sapiens), O43353 | CCF4 ratio; in the data active = inhibition above about 21%;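 also: 0% = vehicle only and 100% = reference blocker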
ABHD5-PLIN5 inh – ABHD5-PLIN5 interaction inhibitors, primary screen, cell lysate, split luciferase complementation, luminescence | Perilipin-5 (Homo sapiens) + 1-acylglycerol-3-phosphate O-acyltransferase ABHD5 (Homo … | Split G. princeps luciferase complementation, 4 h | inhibition, % at 4 µM | 0.78% of 360,000 active | AID 602281, 2012;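 active = inhibition above the mean inhibition across every tested compound plus 3 SD, cut at about 22% in these data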;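 also: 0% = DMSO only wells and the 100% control is not disclosed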
Target sequence (Q00G26 whole entry, looked up): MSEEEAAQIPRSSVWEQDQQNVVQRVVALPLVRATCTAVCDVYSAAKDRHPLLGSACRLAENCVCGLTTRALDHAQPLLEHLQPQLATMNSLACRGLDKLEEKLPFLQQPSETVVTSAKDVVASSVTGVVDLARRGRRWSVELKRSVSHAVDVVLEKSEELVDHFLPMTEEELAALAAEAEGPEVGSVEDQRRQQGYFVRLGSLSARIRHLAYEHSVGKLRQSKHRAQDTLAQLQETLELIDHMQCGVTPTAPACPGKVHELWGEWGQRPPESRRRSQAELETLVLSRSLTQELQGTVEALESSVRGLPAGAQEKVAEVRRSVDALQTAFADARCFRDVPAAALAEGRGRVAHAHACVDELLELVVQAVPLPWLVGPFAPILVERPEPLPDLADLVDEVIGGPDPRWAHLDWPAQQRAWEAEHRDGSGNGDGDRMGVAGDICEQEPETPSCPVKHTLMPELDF
Target sequence (Q8WTS1 whole entry, looked up): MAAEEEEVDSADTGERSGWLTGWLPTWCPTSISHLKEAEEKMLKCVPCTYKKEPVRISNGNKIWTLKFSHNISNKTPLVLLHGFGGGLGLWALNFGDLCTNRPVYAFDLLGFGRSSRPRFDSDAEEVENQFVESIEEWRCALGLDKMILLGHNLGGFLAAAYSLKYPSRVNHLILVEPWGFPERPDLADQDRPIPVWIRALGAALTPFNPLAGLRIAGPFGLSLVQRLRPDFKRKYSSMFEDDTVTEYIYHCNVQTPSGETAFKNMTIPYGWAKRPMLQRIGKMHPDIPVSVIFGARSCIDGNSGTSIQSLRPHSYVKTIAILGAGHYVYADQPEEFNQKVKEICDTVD
TLR9-MyD88 block – inhibitors of TLR9-MyD88 association in cells, primary screen, cell-based, CHO, BLA complementation, fluorescence; CCF4 FRET ratio; inhibition, % at 4.98 µM; 0.21% of 340,000 active;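 active = inhibition above the mean over all tested compounds plus 3 SD, cut at about 21% in these data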;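 also: 0% = DMSO only wells and 100% = clavulanate BLA inhibitor control wells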
B2AR ag – beta2AR agonists driving receptor internalization, primary screen, cell-based, FAP fluorogen, flow cytometry | Beta-2 adrenergic receptor (Homo sapiens), P07550 | Am2.2-beta2AR cells | response, % (test concentration not listed) | 0.43% of 340,000 active | AID 504454, 2011;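 active = response above a set limit, near 3 SD of response in nonfluorescent compounds, cut at about 42% in these data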
TLR4-MyD88 BLA – inhibitors of TLR4-MyD88 association in cells, primary screen, cell-based, HeLa CL3-4, BLA complementation, FRET ratio | Toll-like receptor 4 (Homo sapiens) + Myeloid differentiation primary response protein … | inhibition, % at 8.4 µM | HeLa CL3-4 TLR4/MyD88 BLA complementation | 0.18% of 200,000 active; in the data active = inhibition above about 25%;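 also: 0% = vehicle and 100% = reference inhibitor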
Exocytosis inh – LAMP-1 surface exposure blockers, TALL-104 cells – cell-based, flow cytometry, MLPCN library, primary screen. inhibition, % at 10 µM. 0.66% of 360,000 active. AID 651702, 2012. TALL-104 LAMP-1 surface exposure; cells stimulated with thapsigargin and PMA;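 active = inhibition above about 55%, limit read from the data; inconclusive = no clear call, values can overlap the other calls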
B2AR ag CP1 – beta2AR agonists via receptor internalization, confirmation, cell-based, FAP fluorogen, flow cytometry, single point, cherry pick 1; shares compounds with B2AR ag; Am2.2-beta2AR cells, FAP surface receptor; stronger effect = lower value; percent response (surface receptor), % at 10 µM; 25% of 1,100 active; AID 540358, 2011;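 active = surface receptor percent response at or below 58%, roughly 3 SD from nonfluorescent compounds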
FAP fluor counter – fluorescence artifact in beta-2AR agonist FAP counterscreen. shares compounds with B2AR ag. Am2.2 cells, FAP fluorogen flow cytometry; stronger effect = lower value. calls only at 10 µM. 1,100 tested, under 10 active. AID 588765;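 active = percent response below a set limit in fluorescence channel 1 and below 50% in channel 8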
* marks the source's active call; other numbers are inactive results; i = inactive; ? = inconclusive; nt = no result given; ! = not active in a repeat. Sampled rows, rich in hits. Any-hit rate of the full collection: about 2%.

SMILES	NOD2-RIPK2 inh	ABHD5-PLIN5 inh	TLR9-MyD88 block	B2AR ag	TLR4-MyD88 BLA	Exocytosis inh	B2AR ag CP1	FAP fluor counter
CC(=O)Nc1ccc(-c2cn3c(n2)SCC3)cc1	-0.2	-10.9	-4.8	60.2*	nt	8.8	53.3*	i
CCOc1ccc(-n2nc3ccc(NC(=O)c4ccc5c(c4)OCCO5)cc3n2)cc1	9.7	2.8	-5.9	69.0*	2.2	0.7	97.6	i
Cc1ccc(S(=O)(=O)N2[C@H](CC(=O)c3ccc(Cl)c(Cl)c3)OC[C@@H]2C(C)C)cc1	-3.2	-3.8	nt	nt	nt	-2.6	nt	nt
COc1ccc(C(=O)C(=O)N2CCN(c3ccc(C)cc3)CC2)cc1OC	-11.8	-5.0	nt	nt	nt	7.8	nt	nt
O=C(NC1=C(Nc2ccc(Cl)cc2)C(=O)c2ccccc2C1=O)c1ccccc1	-8.7	-8.7	-4.3	-3.0	-14.4	-0.6	nt	nt
CC(=O)Nc1ccc(S(=O)(=O)N(Cc2cccnc2)Cc2cc3ccccc3[nH]c2=O)cc1	-4.8	7.2	6.2	73.9*	nt	1.5	28.7*	i
Cc1cc(Cl)c2oc(C(=O)N3CCN(c4ccncc4)CC3)c(C)c2c1	20.2	15.8	3.2	64.8*	nt	24.2	64.9	i
Cc1nn(Cc2ccccc2)c(N)c1-c1ccccc1	-4.8	-2.0	1.2	49.7*	-9.5	-0.7	101.4	i
COc1cc(CNCCc2c[nH]c3ccccc23)ccc1OCc1ccccc1F	9.3	-6.3	-3.9	7.3	4.3	-2.9	nt	nt
CCN(Cc1cc2ccccc2[nH]c1=O)C(=O)c1cccnc1	-0.1	-8.9	0.0	2.0	-12.3	-1.5	nt	nt
C=CCn1c(CCNC(=O)c2cccs2)nnc1SCC(=O)c1cccc([N+](=O)[O-])c1	-5.4	-8.4	-5.8	106.5*	-13.3	-1.4	9.3*	i
Cc1ccc(-c2nc3c(Cl)cc(C(F)(F)F)cn3c2Cc2ccccc2C(F)(F)F)cc1	-5.4	-3.7	nt	nt	nt	-12.5	nt	nt
COc1ccc(CNC(=S)Nc2cccc(F)c2)cc1	-0.6	2.6	-1.4	-8.6	nt	-16.1	nt	nt
CC(=O)Oc1ccc(C(=O)Nc2cccc(C(=O)c3cccc(NC(=O)c4ccc(OC(C)=O)cc4)c3)c2)cc1	1.5	6.5	-11.5	57.4*	-8.6	-3.9	100.2	i
N#Cc1ccc(CN(c2ccncc2)S(=O)(=O)c2ccccc2)cc1	-2.9	3.2	6.8	2.4	nt	-3.9	nt	nt
Nc1nonc1-n1nnc(C(=O)N/N=C/c2cccnc2)c1CSc1ccccc1	-3.8	4.1	-14.6	3.2	nt	5.1	nt	nt
C[C@]12CCC[C@H](O1)c1c(cc3c(c1O)C(=O)c1c(O)cc(O)cc1C3=O)O2	2.6	-5.0	-1.3	-254.8	nt	21.9	nt	nt
CCC1NC(=O)c2cccnc2-n2c1nc1ccc(F)cc1c2=O (configuration not stated)	-3.0	4.7	-3.5	nt	nt	3.4	nt	nt
Cc1cc(C2=CC(=O)C[C@H](c3ccc(F)cc3)C2)ccc1F	-1.2	-2.9	-7.2	nt	nt	9.2	nt	nt
O=C1CN(S(=O)(=O)c2cccc(Cl)c2Cl)c2ccccc2N1	3.9	-3.4	-10.1	46.1*	nt	13.3	26.1*	i
Cc1ccc(C(C[N+](=O)[O-])Sc2ccc(N)cc2)cc1 (configuration not stated)	1.5	5.5	-6.4	70.4*	nt	10.4	102.1	i
COc1ccccc1N1CCN(C2=CC(=O)CCC2)CC1	-4.9	20.7	2.4	-4.8	2.6	4.4	nt	nt
COc1ccc(Cl)c2sc(N(CCN(C)C)C(=O)c3ccc4c(c3)OCCO4)nc12	-9.0	7.9	-0.5	44.3*	nt	19.3	127.9	i
C[C@@H]1CN([C@H](C)CO)S(=O)(=O)c2ccc(C#CC3CCCC3)cc2O[C@H]1CN(C)C(=O)Cc1ccccc1	-1.4	-1.6	-6.1	nt	nt	3.4	nt	nt
CC(=O)c1ccc(OCc2cc(C(=O)N(C)CCOc3ccc(C)cc3)no2)cc1	-2.2	-0.1	6.9	86.5*	nt	-2.0	20.0*	i
SMILES	NOD2-RIPK2 inh	ABHD5-PLIN5 inh	TLR9-MyD88 block	B2AR ag	TLR4-MyD88 BLA	Exocytosis inh	B2AR ag CP1	FAP fluor counter
Cc1cccc(N2C(=O)CC(Sc3ccccc3C(=O)O)C2=O)c1 (configuration not stated)	-12.7	8.8	-1.6	2.4	-10.2	19.0	nt	nt
CN(C)CCNc1nc(-c2ccco2)c2c(c1C#N)CC(C)(C)OC2	-0.8	-0.5	-2.6	-0.2	-5.2	-0.2	nt	nt
COc1cccc(OC)c1C(=O)Nc1ccc(NC(=O)c2ccco2)cc1	1.6	-2.7	7.5	-9.7	-4.5	1.2	98.8	i
O=C(Nc1ccc(N2CCCC2)cc1)c1cc(Cl)ccc1Cl	5.6	-0.5	2.1	73.2*	nt	-4.7	96.6	i
CCOc1cc(-c2nc3ccccn3c2NCC2CCCO2)ccc1O (configuration not stated)	0.5	2.3	-4.3	20.2	-8.9	-0.8	29.8*	i
COc1ccc([C@H]2/C=C\CN(C(=O)c3ccccc3)[C@@H](C)C(=O)N2Cc2ccc(F)cc2)cc1	3.4	-6.3	-6.7	2.5	nt	-19.0	110.6	i
O=C(C=Cc1ccc2c(c1)OCO2)c1ccccc1	-9.3	17.6	8.3	9.6	nt	15.8	nt	nt
COc1cccc(C(C)(O)c2nc(-c3ccc4c(c3)OCO4)cs2)c1 (configuration not stated)	-4.4	-2.1	nt	nt	nt	-9.8	nt	nt
CC(C)c1nc2sc3c(NCc4ccccc4)ncnc3c2c2c1COC(C)(C)C2	-14.0	-2.9	-1.8	2.1	-9.3	3.1	113.9	i
C=C1C(=O)[C@]23C[C@H]1CC[C@H]2[C@]1(C)[C@@H](OC(C)=O)CC[C@@](C)(C(=O)O)[C@H]1C[C@@H]3OC(C)=O	11.0	14.5	nt	nt	nt	4.0	nt	nt
CCOc1cc(OCC)cc(C(=O)N2CCC[C@H]2C(=O)N2CCC[C@H]2C(=O)NCc2ccccn2)c1	-10.8	8.1	nt	nt	nt	14.6	nt	nt
CCc1nc2c(OCC=C(C)C)cccn2c1N(C)C(=O)c1ccc(OC)cc1	-3.8	-3.8	nt	nt	nt	-11.7	nt	nt
CN(CCc1ccccc1)C(=O)c1cccc(NC(=O)Cc2cccc(NC(=O)C3CCCN(C(=O)C4CCCC4)C3)c2)c1 (configuration not stated)	-11.7	3.7	-13.9	3.5	nt	-10.9	nt	nt
